Compound activity: PubChem BioAssay, National Center for Advancing Translational Sciences (NCATS)
Only some compounds are listed: those with a hit (about 1.2% of all), similar ones and a draw of the others.
KCNH2 WT inh – qHTS for Inhibitors of KCHN2 3.1: Wildtype qHTS; Voltage-gated inwardly rectifying potassium channel KCNH2 (Homo sapiens), Q12809; hit rate 0.37% among 340,000; activity change, % at 1.84 µM; U2OS, BacMam KCNH2, thallium flux FluxOr; hits give low values;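 active means maximum activity change below -70%; inconclusive means maximum activity change between -70% and -50%; inactive means maximum activity change above -50%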
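U2OS cells were transduced with wild-type KCNH2 virus (2.03 x 10^8 / mL) for 4 h at room temperature, then cultured overnight at 37 C. Thallium flux was read with FluxOr dye. Rate constants were normalized to DMSO controls.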
KCNH2 3.1 block – qHTS for Inhibitors of KCHN2 3.1: Mutant qHTS | Potassium voltage-gated channel subfamily H member 2, brain isoform KCNH2 3.1 (human) | hit rate 0.95% among 340,000 | activity change, % (tested at about 1.8 µM) | U2OS KCNH2 3.1, thallium flux FluxOr; hits give low values | AID 720553, 2013;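 active means maximum activity change below -70%; inconclusive means maximum activity change from -70% to -50%; inactive means maximum activity change above -50%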;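 further: thallium influx rate constant from kinetic fluorescence after stimulation buffer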
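We transduce U2OS cells with the mutant 3.1 virus, culture them overnight, load FluxOr with Red40 quencher for 45 min, then add stimulation buffer and read kinetically for 2 min to derive a normalized rate constant.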
TSG101-PTAP inh – qHTS Assay for Iinhibitors of HIV-1 Budding by Blocking the Interaction of PTAP/TSG101; Tumor susceptibility gene 101 protein (Homo sapiens), Q99816; Fluorescence polarization, FITC-PTAP peptide / Tsg101 binding; Potency, µM (titrated, usually from 115 µM), actives largely listed as inhibitors; 340,000 tested, under 10 active; AID 493005, 2010; active means well fitted inhibition curve with a large enough effect in the main read-out, with a control signal flat, not every such curve was filed as active; inconclusive means small, poorly fitted or top-dose-only effect, or effect the other way, or a change in a side signal; inactive means no such curve, though single readings can be large or run the other way
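Fluorescence anisotropy tracks displacement of a FITC-tagged PTAP peptide (50 nM) from the Tsg101 binding domain (10 uM), following a 20 min room-temperature incubation at pH 7.5.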
Tb PFK inh-1 – qHTS Assay to Find Inhibitors of T. brucei phosphofructokinase. AID 485367, 2010. ATP-dependent 6-phosphofructokinase (Trypanosoma brucei brucei), O15648. Potency, µM (series often up to 57.5 µM), usual class: inhibitors. T. brucei PFK, ADP-Glo luminescence. hit rate 0.17% among 330,000; further: nearly all actives have a fitted effect of over 60% in size
Target sequence (O15648 whole entry, looked up): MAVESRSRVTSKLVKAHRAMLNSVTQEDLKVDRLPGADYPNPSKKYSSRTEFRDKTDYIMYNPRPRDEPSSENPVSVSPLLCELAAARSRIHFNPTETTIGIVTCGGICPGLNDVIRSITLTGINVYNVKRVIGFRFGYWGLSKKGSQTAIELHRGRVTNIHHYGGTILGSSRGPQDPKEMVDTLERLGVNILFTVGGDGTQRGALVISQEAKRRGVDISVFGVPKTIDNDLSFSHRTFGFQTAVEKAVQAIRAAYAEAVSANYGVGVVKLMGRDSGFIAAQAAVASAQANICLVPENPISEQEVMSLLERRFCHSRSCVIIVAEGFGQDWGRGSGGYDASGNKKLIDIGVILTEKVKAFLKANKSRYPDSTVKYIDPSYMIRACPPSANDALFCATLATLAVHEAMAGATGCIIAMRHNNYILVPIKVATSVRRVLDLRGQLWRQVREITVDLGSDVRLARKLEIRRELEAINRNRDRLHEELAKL
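In TEA buffer at pH 8.0 with 5 mM MgCl2, enzyme (1.25 nM) converted F6P (0.5 mM) and ATP (0.1 mM) for 45 min at room temperature. ADP product was read by luciferase luminescence.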
TbPFK ATP – Tb PFK orthogonal confirmatory assay using ATP depletion (Kinase-Glo Plus) as an alternative measure of Tb PFK activity: Hit Validation. AID 504636, 2011. hit rate 47% among 1,100. Potency, µM (highest dose often 57.5 µM). Tb PFK enzyme, ATP depletion, Kinase-Glo Plus luminescence. shares compounds with Tb PFK inh-1; calls by dose curve; further: nearly all actives have a fitted effect of over 60% in size
Tb PFK inh-2 – Inhibitors of T. brucei phosphofructokinase: Hit Validation | shares compounds with Tb PFK inh-1 | purified T. brucei PFK, ADP-Glo luminescence, 45 min | Potency, µM (titrated, usually from 57.5 µM), hits mostly inhibitors | hit rate 41% among 1,100; further: nearly all actives have a fitted effect of over 60% in size
Hits are given with their value; 0 = inactive; ? = inconclusive; - = no result shown. Unless noted, the call rests on the fitted dose curve; in most records, active means well fitted inhibition curve with a large enough effect; inconclusive means small, poorly fitted or top-dose-only effect, or effect the other way; inactive means flat fitted curve, though single readings scatter.

SMILES	KCNH2 WT inh	KCNH2 3.1 block	TSG101-PTAP inh	Tb PFK inh-1	TbPFK ATP	Tb PFK inh-2
Clc1cccc2c3c([nH]c12)CCNC3	0	0	0	?	?	?
CCOC(=O)C(O)(c1ccc(NC(=O)c2ccc(Cl)c(Cl)c2)cc1)C(F)(F)F (configuration not stated)	0	0	0	0	-	-
COc1cc(/C=C(\C#N)C(=O)c2ccc(O)c(O)c2)cc(I)c1O	0	0	?	1.7µM	0	0
O=C(N/N=C\C=C\c1ccco1)C1COc2ccccc2O1 (configuration not stated)	0	0	0	24µM	21µM	?
COc1cccc(OCCc2c(C)n[nH]c2C)c1	0	0	0	27µM	?	?
Clc1ccc(CNc2cnccn2)cc1Cl	0	0	0	6.7µM	5.4µM	9.5µM
Cc1c(Br)c([N+](=O)[O-])nn1CC(=O)Nc1ccc2nc3n(c(=O)c2c1)CCCC3	0	0	0	?	24µM	?
COc1cccc2c1NC(C(=O)O)C1CC=CC21 (configuration not stated)	0	0	0	?	?	?
CC(=O)Nc1ccc(S(=O)(=O)N2Cc3ccccc3-n3nncc3C2)cc1	0	0	-	-	-	-
O=[N+]([O-])CCO	0	0	0	0	-	-
CS(=O)(=O)N1Cc2ccccc2CC1C(=O)OCC(=O)Nc1ccc2ccccc2c1 (configuration not stated)	0	0	0	?	?	0
O=c1c(O)cccc2cc(O)c(O)c(O)c12	0	0	0	6.7µM	0.43µM	0.48µM
Brc1ccc(-[n+]2c(-c3ccccc3)cc(-c3ccccc3)cc2-c2ccccc2)cc1	0	0	0	0	-	-
CC(=O)Nc1ccc(NC(=O)Cn2nc([N+](=O)[O-])c(Br)c2C)cc1	0	0	0	12µM	19µM	30µM
NC(=O)c1cc(S(=O)(=O)N2CCN(c3ccc([N+](=O)[O-])cc3)CC2)cs1	0	?	0	21µM	12µM	27µM
CCOP(=O)(OCC)C(NC(=O)c1cccc([N+](=O)[O-])c1)C(Cl)(Cl)Cl (configuration not stated)	0	0	0	0	-	-
COc1ccccc1N1CCN(Cc2cccc(Br)c2)CC1	0	0	0	0	-	-
Cc1nc2ccccc2n1CC(=O)c1ccc(O)c(O)c1	-	-	-	30µM	?	?
Nc1ccn(Cc2cccc(Cl)c2)n1	0	0	0	27µM	19µM	?
N#C/C(=C/c1ccc(O)c(O)c1)C(=O)NCc1ccc(Cl)cc1	0	0	0	?	?	0
CCc1ccc(NC2=NCCCS2)cc1	0	0	0	0	-	-
O=C(N/N=C/C=C/c1ccc([N+](=O)[O-])cc1)C1COc2ccccc2O1 (configuration not stated)	0	0	0	12µM	13µM	24µM
Clc1ccc(-c2nc3ccc(Cl)cn3c2CN2CCCCC2)cc1	0	0	0	0	-	-
Cc1c(Br)c([N+](=O)[O-])nn1CC(=O)Nc1ccccn1	0	0	0	19µM	19µM	?
CCOc1cc(CNCCc2c[nH]c3ccccc23)cc(Cl)c1OC	0	0	0	0	-	-
SMILES	KCNH2 WT inh	KCNH2 3.1 block	TSG101-PTAP inh	Tb PFK inh-1	TbPFK ATP	Tb PFK inh-2
N#Cc1sc(NCc2cccc(Cl)c2)nc1Cl	0	0	0	?	19µM	30µM
Cc1nc2ccc(NC3=NCCCCC3)cc2s1	0	0	0	11µM	8.5µM	6.7µM
Cc1ccc(Cn2nc(C(=O)Nc3ccc(Br)cc3)cc2C)cc1	0	0	0	0	-	-
Cc1nc([N+](=O)[O-])c(Br)n1Cc1ccc(Cl)c(Cl)c1	0	0	0	21µM	?	?
COc1cc(/C=C/c2[nH]c(=O)[nH]c(=O)c2[N+](=O)[O-])cc([N+](=O)[O-])c1O	0	0	0	?	0	?
CC(=O)Nc1ccccc1C(=O)OCC(=O)c1ccc2ccccc2c1	0	0	0	0	-	-
COc1ccc(-c2nn(CCC#N)cc2C(=O)Nc2cccc([N+](=O)[O-])c2)cc1OC	0	0	0	0	-	-
CCOC(=O)C1CCN(/C=C2/C(=O)NC(=O)N(Cc3ccco3)C2=O)CC1	0	0	0	?	?	?
Cc1ccc(N2C(=O)NC(=O)C(CCc3ccccn3)(Cc3ccc(F)cc3)C2=O)cc1 (configuration not stated)	0	0	0	0	-	-
CC1=CC2OC3CC4OC(=O)C=CC=CC(C(C)O)OCC(O)C5(C)OC5C(=O)OCC2(CC1O)C4(C)C31CO1 (configuration not stated)	0	0	0	-	-	-
COC(=O)c1[nH]c2ccc(C)cc2c1NC(=O)CN1CCCc2ccccc21	0	0	0	?	0	?
CCOC(=O)c1c(C)n(CC(O)CN2CCOCC2)c2cc(Br)c(OC)cc12 (configuration not stated)	0	0	0	0	-	-
Cc1nnc(SCc2ccc(Cl)c(Cl)c2)s1	0	0	0	24µM	11µM	13µM
Cc1ncoc1C(=O)NCC1=C(c2ccc(S(C)(=O)=O)cc2)C[C@@H]2CC[C@H]1N2CCOc1ccccc1	0	?	-	-	-	-
Cc1c(Br)c([N+](=O)[O-])nn1CC(=O)Nc1ccc(Cc2ccncc2)cc1	0	0	0	13µM	13µM	21µM
COc1ccc(C(=O)CSC#N)cc1OC	0	0	0	?	4.8µM	12µM
Cc1cc(OCC(=O)N2CCC(C(=O)O)(c3ccccc3)CC2)c2c(C)c(C)c(=O)oc2c1	0	0	0	0	-	-
CC1([N+](=O)[O-])COP(=O)(Nc2cccc(Br)c2)OC1 (configuration not stated)	0	0	0	-	-	-
COc1ccc(C(=O)CN2CCOCC2)cc1F	0	0	0	0	-	-
Nc1c(Cl)cc([N+](=O)[O-])cc1Cl	0	0	0	0	-	-
Cc1n[nH]c(C)c1CCN	0	0	0	0	-	-
Cc1ncoc1C(=O)NCC1=C(c2ccc3ccccc3c2)C[C@@H]2CC[C@H]1N2Cc1ccco1	0	0	-	-	-	-
CC(C)C1O/C(=N/C(=O)Nc2ccc(Cl)c(Cl)c2)NC1=O (configuration not stated)	0	0	0	9.5µM	24µM	27µM
COC(=O)C1=C(c2ccccc2)C[C@@H]2CC[C@H]1N2C	0	0	0	0	-	-
Cn1cc(C(=O)OCC(=O)NC2(C#N)CCCC2)c2ccccc21	0	0	0	0	-	-
